According to the supplement of paper PMC8728848:
The sample as a whole holds a higher share of the strongest signals than the screen did.

Columns and labels:
Assay in all cases: glycan array binding signal (z-score within array); higher = stronger binding
Conditions in all cases: glycan notation: IUPAC condensed, linker removed
Fuc(a1-2)Gal(b1-3)GalNAc = target: Fuc(a1-2)Gal(b1-3)GalNAc
Outline: (§1)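 The binding signal is a Z-score computed within each array. Data were drawn from 3228 arrays in the Consortium for Functional Glycomics database, restricted to those with a known protein sequence. Scores were averaged over arrays of the same protein sequence at different concentrations or buffers, and over linkers, and negative values can be taken as non-binding.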

Fuc(a1-4)GlcNAc = target: Fuc(a1-4)GlcNAc
Outline: as §1

[1] = target: Gal(a1-3)[Gal(a1-4)]Gal(b1-4)GlcNAc
Outline: as §1

[2] = target: Gal(b1-3)GalNAc(b1-3)Gal(a1-4)Gal(b1-4)Glc
Outline: as §1

[3] = target: Gal(b1-4)GalNAc(b1-3)[Fuc(a1-2)]Gal(b1-4)GlcNAc
Outline: as §1

[4] = target: Gal(b1-4)GlcNAc(b1-3)GalNAc
Outline: as §1

[5] = target: Gal(b1-4)GlcNAc(b1-6)GalNAc
Outline: as §1

Gal3S6S(b1-4)GlcNAc = target: Gal3S6S(b1-4)GlcNAc
Outline: as §1

GalNAc(b1-3)GalNAc = target: GalNAc(b1-3)GalNAc
Outline: as §1

[6] = target: GlcNAc(b1-2)Gal(b1-3)GalNAc
Outline: as §1

[7] = target: GlcNAc(b1-3)Gal(b1-3)GalNAc
Outline: as §1

GlcNAc(b1-3)GalNAc = target: GlcNAc(b1-3)GalNAc
Outline: as §1

[8] = target: GlcNAc(b1-6)Gal(b1-4)GlcNAc
Outline: as §1

[9] = target: Man(a1-2)Man(a1-3)[Man(a1-6)]Man(a1-6)[Man(a1-2)Man(a1-3)]Man(b1-4)GlcNAc(b1-4)GlcNAc
Outline: as §1

Man(b1-4)GlcNAc = target: Man(b1-4)GlcNAc
Outline: as §1

[10] = target: Neu5Ac(a2-8)Neu5Ac(a2-8)Neu5Ac
Outline: as §1

[11] = target: Fuc(a1-2)Gal(b1-3)GlcNAc(b1-2)Man(a1-3)[Fuc(a1-2)Gal(b1-3)GlcNAc(b1-2)Man(a1-6)]Man(b1-4)GlcNAc(b1-4)GlcNAc
Outline: as §1

[12] = target: Fuc(a1-2)Gal(b1-4)GlcNAc(b1-2)[Fuc(a1-2)Gal(b1-4)GlcNAc(b1-4)]Man(a1-3)[Fuc(a1-2)Gal(b1-4)GlcNAc(b1-2)Man(a1-6)]Man(b1-4)GlcNAc(b1-4)GlcNAc
Outline: as §1

[13] = target: Fuc(a1-2)[Gal(a1-3)]Gal(b1-4)Glc
Outline: as §1

[14] = target: Fuc(a1-2)[Gal(a1-3)]Gal(b1-4)GlcNAc(b1-2)Man(a1-3)[Fuc(a1-2)[Gal(a1-3)]Gal(b1-4)GlcNAc(b1-2)Man(a1-6)]Man(b1-4)GlcNAc(b1-4)GlcNAc
Outline: as §1

[15] = target: Fuc(a1-2)[Gal(a1-3)]Gal(b1-4)[Fuc(a1-3)]GlcNAc
Outline: as §1

[16] = target: Fuc(a1-2)[GalNAc(a1-3)]Gal(b1-3)GlcNAc(b1-2)Man(a1-3)[Fuc(a1-2)[GalNAc(a1-3)]Gal(b1-3)GlcNAc(b1-2)Man(a1-6)]Man(b1-4)GlcNAc(b1-4)[Fuc(a1-6)]GlcNAc
Outline: as §1

[17] = target: Fuc(a1-2)[GalNAc(a1-3)]Gal(b1-4)GlcNAc(b1-2)Man(a1-3)[Fuc(a1-2)[GalNAc(a1-3)]Gal(b1-4)GlcNAc(b1-2)Man(a1-6)]Man(b1-4)GlcNAc(b1-4)GlcNAc
Outline: as §1

[18] = target: Fuc(a1-2)[GalNAc(a1-3)]Gal(b1-4)GlcNAc(b1-3)Gal(b1-4)GlcNAc
Outline: as §1

[19] = target: Fuc(a1-2)[GalNAc(a1-3)]Gal(b1-4)GlcNAc(b1-3)Gal(b1-4)GlcNAc(b1-3)Gal(b1-4)GlcNAc
Outline: as §1

[20] = target: Fuc(a1-3)[Gal(b1-4)]GlcNAc(b1-2)Man(a1-6)[Gal(b1-4)GlcNAc(b1-2)Man(a1-3)]Man(b1-4)GlcNAc(b1-4)GlcNAc
Outline: as §1

Gal(a1-3)Gal = target: Gal(a1-3)Gal
Outline: as §1

[21] = target: Gal(a1-3)Gal(b1-4)[Fuc(a1-3)]GlcNAc(b1-2)Man(a1-3)[Gal(a1-3)Gal(b1-4)[Fuc(a1-3)]GlcNAc(b1-2)Man(a1-6)]Man(b1-4)GlcNAc(b1-4)GlcNAc
Outline: as §1

Gal(b1-2)Gal = target: Gal(b1-2)Gal
Outline: as §1

[22] = target: Gal(b1-3)GalNAc(a1-3)[Fuc(a1-2)]Gal(b1-4)GlcNAc
Outline: as §1

Gal(b1-3)GlcNAc = target: Gal(b1-3)GlcNAc
Outline: as §1

[23] = target: Gal(b1-3)GlcNAc(b1-2)Man(a1-3)[Gal(b1-3)GlcNAc(b1-2)Man(a1-6)]Man(b1-4)GlcNAc(b1-4)[Fuc(a1-6)]GlcNAc
Outline: as §1

[24] = target: Gal(b1-3)GlcNAc(b1-3)Gal(b1-4)Glc
Outline: as §1

[25] = target: Gal(b1-3)GlcNAc(b1-3)GalNAc
Outline: as §1

Gal(b1-4)Gal = target: Gal(b1-4)Gal
Outline: as §1

[26] = target: Gal(b1-4)GlcNAc(b1-2)Man(a1-3)[Man(a1-6)]Man(b1-4)GlcNAc(b1-4)GlcNAc
Outline: as §1

[27] = target: Gal(b1-4)GlcNAc(b1-2)[Gal(b1-4)GlcNAc(b1-6)]Man(a1-6)[GlcNAc(b1-4)][Gal(b1-4)GlcNAc(b1-2)Man(a1-3)]Man(b1-4)GlcNAc(b1-4)GlcNAc
Outline: as §1

[28] = target: Gal(b1-4)GlcNAc(b1-3)Gal(b1-3)GlcNAc
Outline: as §1

[29] = target: Gal(b1-4)GlcNAc(b1-3)Gal(b1-4)Glc
Outline: as §1

Gal3S6S(b1-4)GlcNAc6S = target: Gal3S6S(b1-4)GlcNAc6S
Outline: as §1

Gal6S(b1-4)Glc6S = target: Gal6S(b1-4)Glc6S
Outline: as §1

Gal6S(b1-4)GlcNAc = target: Gal6S(b1-4)GlcNAc
Outline: as §1

GalNAc6S(b1-4)GlcNAc = target: GalNAc6S(b1-4)GlcNAc
Outline: as §1

[30] = target: Glc(a1-6)Glc(a1-6)Glc(a1-6)Glc
Outline: as §1

Glc(b1-4)Glc = target: Glc(b1-4)Glc
Outline: as §1

B1: MPA (Maclura pomifera) (protein)
chain: GVTFDDGAYTGIREINFEYNSETAIGGLRVTYDLNGMPFVAEDHKSFITGFKPVKISLEFPSEYIVEVSGYVGKVEGYTVIRSLTFKTNKQTYGPYGVTNGTPFSLPIENGLIVGFKGSIGYWLDYFSIYLSLNGPNGKSQSIIVGPWGDRVTN
- glycan array binding signal (z-score) (Fuc(a1-2)Gal(b1-3)GalNAc): 2.25
- glycan array binding signal (z-score) (Fuc(a1-4)GlcNAc): -0.223
- glycan array binding signal (z-score) [1]: -0.16
- glycan array binding signal (z-score) [2]: -0.24
- glycan array binding signal (z-score) [3]: -0.249
- glycan array binding signal (z-score) [4]: 5.97
- glycan array binding signal (z-score) [5]: -0.161
- glycan array binding signal (z-score) (Gal3S6S(b1-4)GlcNAc): -0.233
- glycan array binding signal (z-score) (GalNAc(b1-3)GalNAc): 6.31
- glycan array binding signal (z-score) [6]: 5.63
- glycan array binding signal (z-score) [7]: 3.46
- glycan array binding signal (z-score) (GlcNAc(b1-3)GalNAc): 6.85
- glycan array binding signal (z-score) [8]: -0.229
- glycan array binding signal (z-score) [9]: -0.244
- glycan array binding signal (z-score) (Man(b1-4)GlcNAc): -0.24
- glycan array binding signal (z-score) [10]: -0.244

B2: Gal 8 (Homo sapiens), O00214_1 (protein)
chain: MMLSLNNLQNIIYNPVIPFVGTIPDQLDPGTLIVIRGHVPSDADRFQVDLQNGSSMKPRADVAFHFNPRFKRAGCIVCNTLINEKWGREEITYDTPFKREKSFEIVIMVLKDKFQVAVNGKHTLLYGHRIGPEKIDTLGIYGKVNIHSIGFSFSSDLQSTQASSLELTEISRENVPKSGTPQLRLPFAARLNTPMGPGRTVVVKGEVNANAKSFNVDLLAGKSKDIALHLNPRLNIKAFVRNSFLQESWGEEERNITSFPFSPGMYFEMIIYCDVREFKVAVNGVHSLEYKHRFKELSSIDTLEINGDIHLLEVRSW
- glycan array binding signal (z-score) (Fuc(a1-2)Gal(b1-3)GalNAc): -0.23
- glycan array binding signal (z-score) [11]: 0.466
- glycan array binding signal (z-score) [12]: -1.24
- glycan array binding signal (z-score) [13]: 3.1
- glycan array binding signal (z-score) [14]: 2.33
- glycan array binding signal (z-score) [15]: -0.143
- glycan array binding signal (z-score) [16]: 1.73
- glycan array binding signal (z-score) [17]: 2.14
- glycan array binding signal (z-score) [18]: 2.58
- glycan array binding signal (z-score) [19]: 2.31
- glycan array binding signal (z-score) [20]: -0.273
- glycan array binding signal (z-score) (Gal(a1-3)Gal): -0.252
- glycan array binding signal (z-score) [21]: -0.137
- glycan array binding signal (z-score) (Gal(b1-2)Gal): -0.201
- glycan array binding signal (z-score) [22]: 2.17
- glycan array binding signal (z-score) (Gal(b1-3)GlcNAc): -0.167
- glycan array binding signal (z-score) [23]: -0.63
- glycan array binding signal (z-score) [24]: 0.084
- glycan array binding signal (z-score) [25]: -0.235
- glycan array binding signal (z-score) (Gal(b1-4)Gal): -0.099
- glycan array binding signal (z-score) [26]: 0.003
- glycan array binding signal (z-score) [27]: -0.251
- glycan array binding signal (z-score) [28]: 1.38
- glycan array binding signal (z-score) [29]: 2.32
- glycan array binding signal (z-score) (Gal3S6S(b1-4)GlcNAc6S): -0.201
- glycan array binding signal (z-score) (Gal6S(b1-4)Glc6S): -0.094
- glycan array binding signal (z-score) (Gal6S(b1-4)GlcNAc): -0.172
- glycan array binding signal (z-score) (GalNAc6S(b1-4)GlcNAc): -0.215
- glycan array binding signal (z-score) [30]: -0.23
- glycan array binding signal (z-score) (Glc(b1-4)Glc): 0.078
